This is an account of results in PubChem BioAssay (EPA / NIEHS).

Inconclusive results are not listed. Activity calls are given as the source filed them. Rule for the calls: active = hit-call score of the fitted dose curve at least 0.9, where 1 is the maximum; inconclusive = response in the unintended direction; inactive = score below 0.9.

This assay is described as follows: TOX21_p53_BLA_p2_viability: Viability Assessment in the Tox21 HCT-116 p53 Agonism Beta-lactamase Assay, Phase 2 (AID 2283591).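 Note: compound exposure lasted 16 h at 37 °C; actives lower the ATP signal meaning cytotoxicity.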 A digest of the protocol: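 HCT-116 p53-bla cells (4000/well) rested 5 h at 37C, then received compounds in DMSO (217-fold dilution) for 16 h at 37C, 5% CO2. After the CCF4 read, CellTiter-Glo was added; ATP luminescence was read after 30 min at room temperature.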
In the case of `CCC(=O)OCc1ccccc1`, the outcome was inactive. As to `CC(=O)[C@H]1CC[C@H]2[C@@H]3CC=C4C[C@@H](O)CC[C@]4(C)[C@H]3CC[C@]12C`, the compound was called inactive. In the case of `O=C1C(c2[nH]c3ccc(S(=O)(=O)O)cc3c2O)=Nc2ccc(S(=O)(=O)O)cc21` it was “inactive”; in that of `CCCCCCCCCCCCCC(=O)O`, “inactive”.

For `FC1(F)C(F)(F)C(F)(F)C2(F)C(F)(C1(F)F)C(F)(F)C(F)(F)C1(F)C(F)(F)C(F)(F)C(F)(F)C(F)(F)C12F` (stereo unspecified), the outcome was inactive. As to `CCn1c2ccccc2c2cc(N)ccc21`, the compound was called inactive. With `CC(C)OP(=O)(CP(=O)(OC(C)C)OC(C)C)OC(C)C`, the call was inactive. The entry for `CC(=O)Nc1ccccc1O` is “inactive”. Take `COc1ccc(Nc2ccccc2)c(C)c1`: the result was inactive. With `O=Nc1ccc(Nc2ccccc2)cc1`, the compound was called inactive.

In the case of `CCCCCC=CCC(=O)OC`, the outcome was inactive. Take `CCCCNC(=O)NS(=O)(=O)c1ccc(C)cc1`: the outcome was inactive. For the compound `O=C(OCc1ccccc1)C(=O)OCc1ccccc1`, the outcome was inactive. In the case of `O=Cc1ccc(F)cc1` it was “inactive”; in that of `O=C(O)COCCN1CCN(C(c2ccccc2)c2ccc(Cl)cc2)CC1` (stereo unspecified), “inactive”; in that of `Nc1cccc(S(=O)(=O)c2cccc(N)c2)c1`, “inactive”. In the case of `CCCCCCOC(=O)CC`, the compound was classed as inactive. In the case of `C=C(C)C(=O)O[C@H]1C[C@@H]2CC[C@@]1(C)C2(C)C` it was “inactive”; in that of `c1ccc2c(c1)c1cccc3ccc4cccc2c4c31`, “inactive”.

As for `c1cc(C(c2ccc(OCC3CO3)cc2)c2ccc(OCC3CO3)cc2)ccc1OCC1CO1` (stereo unspecified), the call was inactive. `Nc1ccc(S(N)(=O)=O)cc1`: the compound was called inactive. As to `CCCCCCCCCCC(CO)CCCCCCCC` (stereo unspecified), the result was inactive. The entry for `O=C(Oc1ccccc1)c1ccc(O)cc1` is “inactive”; for `Cc1ccc(Nc2ccc(O)c3c2C(=O)c2ccccc2C3=O)cc1` it is “inactive”.

For the compound `C=CC(C)(CCC=C(C)C)OC=O` (stereo unspecified), the outcome was inactive. In the case of `CC(C)[C@H]1CC[C@@H](C)CC1=O` it was “inactive”; in that of `C[C@H]1C[C@@H]2[C@H]([C@@H](O)C[C@@]3(C)[C@H]2CC[C@]3(O)C(=O)CO)[C@@]2(C)C=CC(=O)C=C12`, “inactive”. Turning to `CCOc1ccccc1OCC`, the result was inactive. The entry for `CCCC(=O)c1cc(O)c(O)cc1O` is “inactive”; for `CC(=O)O[C@]1(C(C)=O)CC[C@H]2[C@@H]3C[C@H](C)C4=CC(=O)CC[C@]4(C)[C@H]3CC[C@@]21C` it is “inactive”. Turning to `COC(C)CCO` (stereo unspecified), the outcome was inactive. The entry for `CC(C)c1cccc(O)c1` is “inactive”; for `O=C(O)CCCCCCCC(=O)O` it is “inactive”; for `CCCCc1ccc(N)cc1` it is “inactive”. In the case of `CC(C#N)(CCC(=O)O)N=NC(C)(C#N)CCC(=O)O` (stereo unspecified) it was “inactive”; in that of `Fc1c(F)c(F)c(Br)c(F)c1F`, “inactive”.
